From PubChem BioAssay (NCI) come the findings set out here.

The panel holds about 83,000 compounds, 20% with a hit somewhere; the sample as a whole holds those more often.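 The test compound was applied at a single concentration to cells in 96-well plates for 48 hours, and percent growth was recorded.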 A number with no mark means an inactive call. Activity calls are given as the source filed them. Rule for the calls: active = growth percent below 10; inactive = the rest.

The first assay deals with NCI-H23 lung. As to the kind of experiment: NCI-60 one-dose screen, 48 h (100 = growth as untreated, 0 = no growth, -100 = all killed). The conditions noted are these: 10 µM.
Turning to `O=C(Nc1ccc(I)cc1F)c1cc(-c2ccc(F)cc2F)ccc1O`, the growth was -22% (active).

`CN1CCN(c2ccc(C(=O)/C=C/c3ccc(C#N)cc3)cc2)CC1`: the growth was 76.5%.

As to `Cc1ccc([N+](=O)[O-])c(C(=O)Nc2ccc(-c3ccc4c(c3)NC(=O)/C4=C\c3ccc[nH]3)cc2)c1`, the growth was 21%.

Turning to `CN1CCO/C1=C(/NC(=O)c1ccc(Cl)cc1)[P+](c1ccccc1)(c1ccccc1)c1ccccc1`, the growth was 84.5%.

`CNCc1cccc2c1OCCCCCC[C@@](C)(O)CC1(CC1)S(=O)(=O)c1ccc(cc1)-c1cnc(N)c(n1)C(=O)N2`: the growth was -95.4% (active).

Consider `Cc1cccc(NC(=O)CSc2nc3ccc(F)cc3c(=O)n2-c2ccc(Cl)cc2)c1C`, for which the growth is 63%.

Take `CC(=O)OC[C@@]1(C)C2CC[C@]3(C)C(CC=C4C5CC(C)(C)CC[C@]5(C(=O)Nc5ccccc5)CC[C@]43C)[C@@]2(C)C[C@@H](OC(C)=O)[C@@H]1OC(C)=O` (some centres undefined): the growth was 40.2%.

With `CC1=C2C(=C[C@@](C)(COCOCCCl)[C@@H]2O)C(=O)[C@](C)(O)C12CC2`, the growth is -81.7% (active).

For the molecule `CCN1CCN(Cc2ccc(NC(=O)c3cccc(-n4cc(-c5ccc(NC(C)=O)nc5)nn4)c3)cc2C(F)(F)F)CC1`, the growth was 93%.

For `O=C(c1ccc(O)cc1)C1[C@H](c2ccc(Br)cc2)[C@@H](c2ccccc2)NC12C(=O)Nc1ccccc12` (some centres undefined), the growth is 7.68% (active).

In the case of `Nc1nnc(-c2c[nH]c3ccc(F)cc23)c(-c2c[nH]c3ncccc23)n1`, the growth was 86.6%.

Turning to `O=C(c1ccc(Cl)cc1)C1[C@H](c2ccccc2Br)[C@@H](c2ccccc2)NC12C(=O)Nc1ccc(Cl)cc12` (some centres undefined), the growth is -22.3% (active).

`Cc1ccc(NCC(=O)Nn2c(COc3ccccc3)nc3ccccc3c2=O)cc1`: the growth was 67.8%.

As to `NS(=O)(=O)c1ccc(N=Nc2c(O)n(CC(=O)Nc3ccccc3Br)c3ccccc23)cc1`, the growth is 40%.

As to `CN(C(=O)c1ccc(C(F)(F)F)cc1C(F)(F)F)c1sc2c(c1C#N)CCC(=O)C2`, the growth was 50%.

For the molecule `CC(C)(C)Nc1nc2cc(Cl)c(Cl)cc2nc1S(C)(=O)=O`, the growth was -63.6% (active).

For `Cc1ccc(/C(N)=N/c2sc(-c3ccccc3)nc2-c2ccccc2)cc1`, the growth is 83.1%.

Turning to `O=c1cc(-c2ccccc2)oc2cc(OCCCNCc3ccccc3)cc(O)c12`, the growth was -91% (active).

With `CCOC(=O)C1NN(c2ccc(S(N)(=O)=O)cc2)c2nc3nc(-c4cccs4)cc(-c4cccs4)c3c(=O)n21` (centres undefined), the growth is 96.6%.

As to `N#Cc1c(NC(=O)c2ccc(C(F)(F)F)cc2)sc2c1CCC(O)=C2`, the growth was 23.9%.

Regarding `COc1ccc2[nH]cc(/C=N/Nc3ccc(Br)cn3)c2c1`, the growth is 36.6%.

As to `Cc1cc(C(F)(F)F)ccc1C(=O)Nc1sc2c(c1C#N)CCC(=O)C2`, the growth was -28.3% (active).

Regarding `Cc1ccc(F)cc1N/C=c1\s/c(=C(\C#N)C(=O)Nc2ccccc2)n(-c2ccccc2)c1=O`, the growth is 58%.

In the case of `CCCn1c(=O)c2[nH]c(-c3ccc(OCc4nc5ccc(C)cc5[nH]4)cc3)nc2n(CCC)c1=O`, the growth was 25.3%.

As to `O=C(O)CCCCCCCCCCN1C(=O)/C(=C/c2cnc(-c3ccccc3)s2)SC1=S`, the growth is 55.9%.

As to `O=C1NC(=NC2CCCCCC2)N/C1=C\c1ccc2ncoc2c1`, the growth is 19.2%.

`COc1ccc2[nH]c(=O)c(CSc3cccc(N)c3)cc2c1`: the growth was 79.2%.

Take `O=C(c1ccc(Cl)cc1)C1[C@H](c2ccc(Br)cc2)[C@@H](c2ccccc2)NC12C(=O)Nc1ccc(Cl)cc12` (some centres undefined): the growth is -83.6% (active).

Turning to `C=CC(=O)Nc1ccc(C(=O)/C=C/c2ccc(N(C)CCF)cc2)c(O)c1`, the growth was -26.7% (active).

As for `COc1cccc(/C=C2\N=C(C)N(CCc3ccc(S(N)(=O)=O)cc3)C2=O)c1`, the growth is 102%.

Regarding `N#Cc1c(NC(=O)c2ccc(C(F)(F)F)cc2)sc2c1CCC(=O)C2`, the growth is -56.9% (active).

As to `COc1cc2oc(-c3cccc(C(=O)Nc4ccc(Cl)cc4)c3)cc(=O)c2c(OCCNC(=O)CNC(=O)OC(C)(C)C)c1OC`, the growth is 63.8%.

On to `Cc1ccc(C(=O)NNC(=O)CSc2nc3ccccc3c(=O)[nH]2)cc1`, for which the growth was 98.5%.

As to `Brc1ccc(/C=N/Nc2ncnc3sc4c(c23)CCN(Cc2ccccc2)C4)cc1`, the growth was 91.8%.

As to `Cc1cc2nc3c4ccccc4n(CCO)c3nc2cc1C`, the growth was 60.1%.

`O=C1NC(=NC23CC4CC(CC(C4)C2)C3)N/C1=C\c1ccc2ncccc2n1`: the growth is -53.7% (active).

With `CN1CCN(Cc2ccc(C(=O)Nc3cccc(Nc4ccc5cc(O)ccc5n4)c3)cc2C(F)(F)F)CC1`, the growth is -66% (active).

The subject of the next assay is NCI-H226 lung. The assay is described as above. To be noted: 10 µM.
`O=C(Nc1ccc(I)cc1F)c1cc(-c2ccc(F)cc2F)ccc1O`: the growth is -7.15% (active).

On to `CN1CCN(c2ccc(C(=O)/C=C/c3ccc(C#N)cc3)cc2)CC1`, for which the growth was 80.7%.

Turning to `Cc1ccc([N+](=O)[O-])c(C(=O)Nc2ccc(-c3ccc4c(c3)NC(=O)/C4=C\c3ccc[nH]3)cc2)c1`, the growth is 52%.

Turning to `CN1CCO/C1=C(/NC(=O)c1ccc(Cl)cc1)[P+](c1ccccc1)(c1ccccc1)c1ccccc1`, the growth is 89.3%.

For the molecule `CNCc1cccc2c1OCCCCCC[C@@](C)(O)CC1(CC1)S(=O)(=O)c1ccc(cc1)-c1cnc(N)c(n1)C(=O)N2`, the growth is -75.7% (active).

Consider `Cc1cccc(NC(=O)CSc2nc3ccc(F)cc3c(=O)n2-c2ccc(Cl)cc2)c1C`, for which the growth was 21.5%.

Consider `CC(=O)OC[C@@]1(C)C2CC[C@]3(C)C(CC=C4C5CC(C)(C)CC[C@]5(C(=O)Nc5ccccc5)CC[C@]43C)[C@@]2(C)C[C@@H](OC(C)=O)[C@@H]1OC(C)=O` (some centres undefined), for which the growth was 40.6%.

`CC1=C2C(=C[C@@](C)(COCOCCCl)[C@@H]2O)C(=O)[C@](C)(O)C12CC2`: the growth is -39.2% (active).

For the molecule `CCN1CCN(Cc2ccc(NC(=O)c3cccc(-n4cc(-c5ccc(NC(C)=O)nc5)nn4)c3)cc2C(F)(F)F)CC1`, the growth is 99.9%.

On to `O=C(c1ccc(O)cc1)C1[C@H](c2ccc(Br)cc2)[C@@H](c2ccccc2)NC12C(=O)Nc1ccccc12` (some centres undefined), for which the growth is 43.5%.

As for `Nc1nnc(-c2c[nH]c3ccc(F)cc23)c(-c2c[nH]c3ncccc23)n1`, the growth was 57.9%.

Turning to `O=C(c1ccc(Cl)cc1)C1[C@H](c2ccccc2Br)[C@@H](c2ccccc2)NC12C(=O)Nc1ccc(Cl)cc12` (some centres undefined), the growth is 18.9%.

As to `Cc1ccc(NCC(=O)Nn2c(COc3ccccc3)nc3ccccc3c2=O)cc1`, the growth is 66.3%.

`NS(=O)(=O)c1ccc(N=Nc2c(O)n(CC(=O)Nc3ccccc3Br)c3ccccc23)cc1`: the growth is 14.4%.

As to `CN(C(=O)c1ccc(C(F)(F)F)cc1C(F)(F)F)c1sc2c(c1C#N)CCC(=O)C2`, the growth was 102%.

Turning to `CC(C)(C)Nc1nc2cc(Cl)c(Cl)cc2nc1S(C)(=O)=O`, the growth was -83% (active).

Take `Cc1ccc(/C(N)=N/c2sc(-c3ccccc3)nc2-c2ccccc2)cc1`: the growth was 94.3%.

Consider `O=c1cc(-c2ccccc2)oc2cc(OCCCNCc3ccccc3)cc(O)c12`, for which the growth is 46.4%.

Turning to `CCOC(=O)C1NN(c2ccc(S(N)(=O)=O)cc2)c2nc3nc(-c4cccs4)cc(-c4cccs4)c3c(=O)n21` (centres undefined), the growth is 5.85% (active).

On to `N#Cc1c(NC(=O)c2ccc(C(F)(F)F)cc2)sc2c1CCC(O)=C2`, for which the growth was 46.9%.

As to `COc1ccc2[nH]cc(/C=N/Nc3ccc(Br)cn3)c2c1`, the growth is 40%.

As to `Cc1cc(C(F)(F)F)ccc1C(=O)Nc1sc2c(c1C#N)CCC(=O)C2`, the growth is -13% (active).

On to `Cc1ccc(F)cc1N/C=c1\s/c(=C(\C#N)C(=O)Nc2ccccc2)n(-c2ccccc2)c1=O`, for which the growth was 20.3%.

For `CCCn1c(=O)c2[nH]c(-c3ccc(OCc4nc5ccc(C)cc5[nH]4)cc3)nc2n(CCC)c1=O`, the growth was -55% (active).

For `O=C(O)CCCCCCCCCCN1C(=O)/C(=C/c2cnc(-c3ccccc3)s2)SC1=S`, the growth was 103%.

Regarding `O=C1NC(=NC2CCCCCC2)N/C1=C\c1ccc2ncoc2c1`, the growth was 14.9%.

For `COc1ccc2[nH]c(=O)c(CSc3cccc(N)c3)cc2c1`, the growth is 74.5%.

Take `O=C(c1ccc(Cl)cc1)C1[C@H](c2ccc(Br)cc2)[C@@H](c2ccccc2)NC12C(=O)Nc1ccc(Cl)cc12` (some centres undefined): the growth is -85.6% (active).

Take `C=CC(=O)Nc1ccc(C(=O)/C=C/c2ccc(N(C)CCF)cc2)c(O)c1`: the growth was -11% (active).

For `COc1cccc(/C=C2\N=C(C)N(CCc3ccc(S(N)(=O)=O)cc3)C2=O)c1`, the growth was 104%.

`N#Cc1c(NC(=O)c2ccc(C(F)(F)F)cc2)sc2c1CCC(=O)C2`: the growth was -21.2% (active).

For `COc1cc2oc(-c3cccc(C(=O)Nc4ccc(Cl)cc4)c3)cc(=O)c2c(OCCNC(=O)CNC(=O)OC(C)(C)C)c1OC`, the growth is 59.7%.

Turning to `Cc1ccc(C(=O)NNC(=O)CSc2nc3ccccc3c(=O)[nH]2)cc1`, the growth is 92.4%.

For `Brc1ccc(/C=N/Nc2ncnc3sc4c(c23)CCN(Cc2ccccc2)C4)cc1`, the growth was 3.93% (active).

Turning to `Cc1cc2nc3c4ccccc4n(CCO)c3nc2cc1C`, the growth was 69.7%.

On to `O=C1NC(=NC23CC4CC(CC(C4)C2)C3)N/C1=C\c1ccc2ncccc2n1`, for which the growth is -15.6% (active).

`CN1CCN(Cc2ccc(C(=O)Nc3cccc(Nc4ccc5cc(O)ccc5n4)c3)cc2C(F)(F)F)CC1`: the growth was 26.5%.
